# Test results from PubChem BioAssay AID1159580 (chemical genetic matrix, 2015).
# In all, about 5,500 compounds went through this assay and about 2,000 (36%) were called active. Inconclusive results (about 18%) are left out. This is one part of the list. Unmarked numbers belong to inactive results. Cut-off read from the data, not from the text of the source: active = normalized growth mostly below about 0.91 (no sharp cut-off); inconclusive = no clear call, values can overlap the other calls; inactive = mostly above about 0.92.
# Assay: chemical genetic growth profiling, strain panel (AID 1159580);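 note: tested at 20 µM; growth read once vehicle control cultures reached saturation at 30 °C; 1 = growth at the plate median or of vehicle wells; lower values mean less growth of the strain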
# Conditions: S. cerevisiae deletion strains, growth OD
# [1] = locus YMR263W, strain SAP30, active compounds read low
# [2] = locus YNL153C, strain GIM3, active compounds read low
# [3] = locus YPL055C, strain LGE1, active compounds read low
# [4] = locus YDL101C, strain DUN1, active compounds read low
# [5] = locus YHR030C, strain SLT2, active compounds read low
smiles,measurement,setting,value
COc1ccc(-c2ccc(N)[n+](CCCC(=O)O)n2)cc1,normalized growth,"locus YAL040C, strain CLN3, active compounds read low",1.05
same,normalized growth,"locus YCL061C, strain MRC1 (second series), active compounds read low",1
same,normalized growth,"locus YDR363W, strain ESC2, active compounds read low",1.01
same,normalized growth,"locus YER002W, strain NOP16, active compounds read low",0.993
same,normalized growth,[1],1.01
same,normalized growth,"locus YMR307W, strain GAS1, active compounds read low",1.01
same,normalized growth,[2],1.03
same,normalized growth,"locus YNL175C, strain NOP13, active compounds read low",1
same,normalized growth,"locus YNL197C, strain WHI3, active compounds read low",1.01
same,normalized growth,"locus YNL224C, strain SQS1, active compounds read low",1.01
same,normalized growth,"locus YOR083W, strain WHI5 (second series), active compounds read low",1.02
same,normalized growth,[3],1.01
COc1ccc(/C(C)=N\NC2=NCCCN2)cc1,normalized growth,"locus YAL013W, strain DEP1, active compounds read low",1
same,normalized growth,"locus YBR229C, strain ROT2, active compounds read low",1.01
same,normalized growth,"locus YCL061C, strain MRC1, active compounds read low",1
same,normalized growth,[4],1.03
same,normalized growth,"locus YDR150W, strain NUM1, active compounds read low",0.999
same,normalized growth,"locus YEL061C, strain CIN8, active compounds read low",0.991
same,normalized growth,"locus YGR078C, strain PAC10, active compounds read low",1
same,normalized growth,[5],0.987
same,normalized growth,"locus YHR087W, strain rtc3, active compounds read low",0.993
same,normalized growth,"locus YJL187C, strain SWE1, active compounds read low",1.01
same,normalized growth,"locus YJR043C, strain POL32, active compounds read low",0.998
same,normalized growth,"locus YJR075W, strain HOC1, active compounds read low",0.986
same,normalized growth,"locus YKL190W, strain CNB1, active compounds read low",0.973
same,normalized growth,"locus YLR039C, strain RIC1, active compounds read low",0.957
same,normalized growth,"locus YLR058C, strain SHM2 (second series), active compounds read low",0.991
same,normalized growth,"locus YLR085C, strain ARP6, active compounds read low",0.982
same,normalized growth,"locus YLR262C, strain YPT6, active compounds read low",0.978
same,normalized growth,"locus YML094W, strain GIM5, active compounds read low",1.08
same,normalized growth,"locus YMR219W, strain ESC1, active compounds read low",0.997
same,normalized growth,[1],1
same,normalized growth,[2],1.01
same,normalized growth,"locus YNL298W, strain CLA4 (second series), active compounds read low",0.966
same,normalized growth,"locus YNL322C, strain KRE1, active compounds read low",1
same,normalized growth,"locus YNR030W, strain Alg12, active compounds read low",0.993
same,normalized growth,[3],1.01
same,normalized growth,"locus YPL241C, strain CIN2, active compounds read low",1.03
same,normalized growth,"locus YPR135W, strain CTF4, active compounds read low",1.04
CCCCCc1ccc(-c2nc(SCC(C)=O)n[nH]2)cc1,normalized growth,"locus YAR019C, strain CDC15, active compounds read low",0.933
same,normalized growth,"locus YBL105C, strain PKC1, active compounds read low",0.95
same,normalized growth,"locus YBR135W, strain CKS1, active compounds read low",0.959
same,normalized growth,"locus YBR136W, strain MEC1, active compounds read low",0.948
same,normalized growth,"locus YBR160W, strain CDC28, active compounds read low",0.947
same,normalized growth,"locus YDL017W, strain CDC7, active compounds read low",0.957
same,normalized growth,"locus YDL028C, strain MPS1, active compounds read low",0.932
same,normalized growth,[4],0.956
same,normalized growth,"locus YDL108W, strain KIN28, active compounds read low",0.949
same,normalized growth,"locus YDL132W, strain cdc53, active compounds read low",0.971
same,normalized growth,"locus YDL214C, strain PRR2, active compounds read low",0.835
same,normalized growth,"locus YDR052C, strain DBF4, active compounds read low",0.97
same,normalized growth,"locus YDR054C, strain cdc34, active compounds read low",0.922
same,normalized growth,"locus YDR226W, strain ADK1, active compounds read low",0.942
same,normalized growth,"locus YDR477W, strain SNF1, active compounds read low",0.773
same,normalized growth,"locus YER123W, strain YCK3, active compounds read low",0.761
same,normalized growth,"locus YER133W, strain GLC7, active compounds read low",0.838
same,normalized growth,"locus YFL009W, strain cdc4, active compounds read low",0.926
same,normalized growth,"locus YFL029C, strain CAK1, active compounds read low",0.938
same,normalized growth,"locus YFR003C, strain YPI1, active compounds read low",0.96
same,normalized growth,"locus YFR019W, strain FAB1, active compounds read low",0.885
same,normalized growth,"locus YFR028C, strain CDC14, active compounds read low",0.962
same,normalized growth,"locus YGR040W, strain KSS1, active compounds read low",0.748
same,normalized growth,"locus YGR052W, strain FMP48, active compounds read low",0.734
same,normalized growth,"locus YGR092W, strain DBF2, active compounds read low",0.662
same,normalized growth,[5],0.565 (active)
same,normalized growth,"locus YHR079C, strain IRE1, active compounds read low",0.636
same,normalized growth,"locus YHR082C, strain KSP1, active compounds read low",0.825
same,normalized growth,"locus YHR205W, strain SCH9, active compounds read low",0.799
same,normalized growth,"locus YIL147C, strain SLN1, active compounds read low",0.937
same,normalized growth,"locus YJL095W, strain BCK1, active compounds read low",0.658
same,normalized growth,"locus YJL128C, strain PBS2, active compounds read low",0.846
same,normalized growth,"locus YJL157C, strain FAR1, active compounds read low",0.85
same,normalized growth,"locus YJR016C, strain ILV3, active compounds read low",0.953
same,normalized growth,"locus YJR066W, strain TOR1 (second series), active compounds read low",0.73
same,normalized growth,"locus YJR066W, strain TOR1, active compounds read low",0.721
same,normalized growth,"locus YKL048C, strain ELM1, active compounds read low",0.688 (active)
same,normalized growth,"locus YKL067W, strain YNK1, active compounds read low",0.831
same,normalized growth,"locus YKL101W, strain HSL1, active compounds read low",0.714 (active)
same,normalized growth,"locus YKL193C, strain SDS22, active compounds read low",0.95
same,normalized growth,"locus YKL203C, strain TOR2, active compounds read low",0.875
same,normalized growth,"locus YLR113W, strain HOG1, active compounds read low",0.585 (active)
same,normalized growth,"locus YLR133W, strain CKI1, active compounds read low",0.86
same,normalized growth,"locus YLR403W, strain SFP1, active compounds read low",0.829
same,normalized growth,"locus YML070W, strain DAK1, active compounds read low",0.784
same,normalized growth,"locus YMR001C, strain CDC5, active compounds read low",0.94
same,normalized growth,"locus YMR205C, strain PFK2 (second series), active compounds read low",0.864
same,normalized growth,"locus YMR277W, strain FCP1, active compounds read low",0.932
same,normalized growth,"locus YNL006W, strain LST8, active compounds read low",0.947
same,normalized growth,"locus YNL020C, strain ARK1, active compounds read low",0.856
same,normalized growth,"locus YNL161W, strain CBK1, active compounds read low",0.958
same,normalized growth,"locus YNL183C, strain NPR1, active compounds read low",0.767
same,normalized growth,"locus YNL207W, strain RIO2, active compounds read low",0.947
same,normalized growth,"locus YNL222W, strain SSU72, active compounds read low",0.948
same,normalized growth,"locus YNL307C, strain MCK1 (second series), active compounds read low",0.826
same,normalized growth,"locus YOL078W, strain AVO1, active compounds read low",0.963
same,normalized growth,"locus YOL136C, strain PFK27, active compounds read low",0.82
same,normalized growth,"locus YOR061W, strain CKA2, active compounds read low",0.8
same,normalized growth,"locus YOR119C, strain RIO1, active compounds read low",0.779
same,normalized growth,"locus YOR231W, strain MKK1, active compounds read low",0.661
same,normalized growth,"locus YOR329C, strain SCD5, active compounds read low",0.949
same,normalized growth,"locus YPL031C, strain PHO85, active compounds read low",0.749
same,normalized growth,"locus YPL153C, strain RAD53, active compounds read low",0.688
same,normalized growth,"locus YPL204W, strain HRR25, active compounds read low",0.702
same,normalized growth,"locus YPL209C, strain IPL1, active compounds read low",0.96
same,normalized growth,"locus YPL256C, strain CLN2, active compounds read low",0.6 (active)
same,normalized growth,"locus YPR025C, strain CCL1, active compounds read low",0.954
same,normalized growth,"locus YPR106W, strain ISR1, active compounds read low",0.928
same,normalized growth,"locus YPR111W, strain DBF20, active compounds read low",0.913
same,normalized growth,"strain NNK1, active compounds read low",0.934
same,normalized growth,"strain TSCII, active compounds read low",0.936
